test: compound effects on multiple myeloma cell viability – MM1S, calcein-AM fluorescence, 48 h, basal, profiling panel (AID 1165); conditions: higher = more signal; further: test concentration not given here

SMILES	z-score
COc1ccc(C#Cc2ccc3c(c2)[C@]2(C(=O)N3)[C@H](c3ccccc3OCCO)N3[C@H](c4ccccc4)[C@H](c4ccccc4)OC(=O)[C@H]3[C@@H]2C(=O)Nc2nc3ccccc3s2)cc1	-2.43
COCCCNC(=O)[C@@]1(C)c2ccccc2C(=O)N(C(C)C)[C@H]1c1ccc(CO)cc1	0.0651
COc1cc2c(cc1OC)CN(C(=O)[C@@H]1[C@H]3C(=O)O[C@H](c4ccccc4)[C@H](c4ccccc4)N3[C@H](c3ccc(O)cc3)[C@@]13C(=O)Nc1ccccc13)CC2	0.0197
COc1cccc(-c2cccc(=O)o2)c1	0.192
COCCOC(=O)N1C(=O)[C@@]2(c3ccccc31)[C@H](c1ccc(O)cc1)N1[C@H](c3ccccc3)[C@H](c3ccccc3)OC(=O)[C@H]1[C@@H]2C(=O)Nc1nc2ccccc2s1	-1.49
O=C1O[C@@H](c2ccccc2)[C@@H](c2ccccc2)N2[C@@H](c3ccccc3OCCO)[C@]3(C(=O)Nc4ccccc43)[C@@H](C(=O)Nc3nc4ccccc4s3)[C@H]12	-3.17
CCCC[C@H]1OB(O)C[C@H]2C1=C(COC)Cn1c(=O)n(-c3ccccc3)c(=O)n12	-1.16
C=C(COC)C(=O)CC[C@@H](OC(C)=O)c1ccc(CO)o1	-0.0988
O=C1C[C@@](C(=O)NCC(F)(F)F)(c2ccc([N+](=O)[O-])cc2)[C@@H](c2ccc(CO)cc2I)N1C1CCCCC1	-2.28
COCCOC(=O)N1C(=O)[C@@]2(c3cc(C#CCC(C(=O)OC)C(=O)OC)ccc31)[C@H](C(=O)Nc1nc3ccccc3s1)[C@H]1C(=O)O[C@H](c3ccccc3)[C@H](c3ccccc3)N1[C@@H]2c1ccccc1OCCO	-0.139
CN1C(=O)C2C=CC(C(O)C3CC=CCC3)N(N(c3ccccc3)c3ccccc3)C2C1=O (configuration not stated)	0.535
N#Cc1ccc(NN2C(C(O)C(c3ccccc3)c3ccccc3)C=CC3C(=O)N(c4ccccc4)C(=O)C32)cc1 (configuration not stated)	0.0017
O=C1N[C@@H](Cc2ccccc2)C(=O)N2[C@@H]1C[C@@H](C(=O)O)[C@H]2c1cccc(OCCO)c1	-2.61
COC(=O)[C@@]1(Cc2ccc(F)cc2)[C@H]2c3cc(C(=O)N(C)C)n(Cc4cc(F)c(F)c(F)c4)c3C[C@H]2CN1C(=O)c1ccccc1	-0.711
COc1ccc([Si](C)(C)[C@H]2[C@H](CC(=O)N3Cc4ccccc4C[C@H]3CO)O[C@@]3(C(=O)N(Cc4cccc(N5CCC5=O)c4)c4ccccc43)[C@@H]2C)cc1	-2.68
CC1CC/C=C\[C@H]2OC34C=CCN(C(C)(C)C)C(=O)[C@H]3N(CCO)C(=O)[C@@H]4C2C(=O)O1 (some centres not stated)	1.16
CC(C)=CCN[C@H](CO)c1ccccc1	-1.22
CC(C)C[C@@H]1NC(=O)[C@@H]2C[C@H](C(=O)NCc3ccc(F)cc3)[C@H](c3cccc(OCCO)c3)N2C1=O	1.04
COC(=O)[C@@]1(Cc2ccc(F)cc2)[C@H]2c3cc(C(=O)N4CCCC4)n(Cc4ccc(S(C)(=O)=O)cc4)c3C[C@H]2CN1C(=O)c1ccccc1	-1.23
Cc1ccc(S[C@]2(C(=O)NCCCN(C)C)CC(=O)N(Cc3cc(C(F)(F)F)cc(C(F)(F)F)c3)[C@@H]2c2ccc(CO)cc2I)cc1	-2.19
O=C1C[C@@](C(=O)NCCN2CCOCC2)(c2ccc([N+](=O)[O-])cc2)[C@@H](c2ccc(CO)cc2I)N1CC12CC3CC(CC(C3)C1)C2	-3.86
CCCC=C(CCC)[C@@H](NC(=O)c1cccs1)c1ccc(C(F)(F)F)cc1	-1.41
CCOC(=O)C[C@H]1[C@H](OC(=O)c2ccc(C(=O)c3ccccc3)cc2)[C@@H](NC(=O)c2ccccc2)c2cc(OCCCO)ccc2N1C(=O)c1ccc2ccccc2n1	0.294
COC(=O)[C@@]1(CCC(=O)OC(C)(C)C)N=C(c2ccc(OCCCO)cc2)O[C@H]1c1ccccc1N=[N+]=[N-]	-3.6
CCOC(=O)C[C@H]1[C@H](OC(=O)c2cc3ccccc3oc2=O)[C@@H](NC(=O)c2ccccc2)c2cc(OCCCO)ccc2N1C(=O)c1ccc2ccccc2n1	-0.0357
C=CCNC(=O)[C@@H]1[C@H]2C(=O)O[C@H](c3ccccc3)[C@H](c3ccccc3)N2[C@H](c2ccc(O)cc2)[C@@]12C(=O)N(C(=O)OCCOC)c1ccc(C#CCNC(N)=O)cc12	0.768
C=CCNC(=O)[C@H]1[C@@H]2C(=O)O[C@@H](c3ccccc3)[C@@H](c3ccccc3)N2[C@@H](c2ccccc2OCCO)[C@]12C(=O)Nc1ccc(C#CCC(C(=O)OC)C(=O)OC)cc12	-3.34
